# Data taken from PubChem BioAssay AID1159580 (chemical genetic matrix, 2015).
# Among all 5,500 compounds or so, about 2,000 (36%) were called active. Another 18% or so got no clear call; they are omitted. Some of the results follow. Unmarked numbers belong to inactive results. Cut-off read from the data, not from the text of the source: active = normalized growth mostly below about 0.91 (no sharp cut-off); inconclusive = no clear call, values can overlap the other calls; inactive = mostly above about 0.92.
# Test: chemical genetic growth profiling, strain panel (AID 1159580);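 note: tested at 20 µM; growth read once vehicle control cultures reached saturation at 30 °C; 1 = growth at the plate median or of vehicle wells; lower values mean less growth of the strain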
# Conditions: S. cerevisiae deletion strains, growth OD
# [1] = locus YAL013W, strain DEP1, active compounds read low
# [2] = locus YBR229C, strain ROT2, active compounds read low
# [3] = locus YDL101C, strain DUN1, active compounds read low
# [4] = locus YDL134C, strain PPH21, active compounds read low
# [5] = locus YDR150W, strain NUM1, active compounds read low
# [6] = locus YEL061C, strain CIN8, active compounds read low
# [7] = locus YGR078C, strain PAC10, active compounds read low
# [8] = locus YHR030C, strain SLT2, active compounds read low
# [9] = locus YHR087W, strain rtc3, active compounds read low
# [10] = locus YJR043C, strain POL32, active compounds read low
# [11] = locus YJR075W, strain HOC1, active compounds read low
# [12] = locus YLR039C, strain RIC1, active compounds read low
# [13] = locus YLR058C, strain SHM2 (second series), active compounds read low
# [14] = locus YLR085C, strain ARP6, active compounds read low
# [15] = locus YLR262C, strain YPT6, active compounds read low
# [16] = locus YML094W, strain GIM5, active compounds read low
# [17] = locus YMR219W, strain ESC1, active compounds read low
# [18] = locus YNL128W, strain TEP1, active compounds read low
# [19] = locus YNL153C, strain GIM3, active compounds read low
# [20] = locus YNL298W, strain CLA4 (second series), active compounds read low
# [21] = locus YNL322C, strain KRE1, active compounds read low
# [22] = locus YNR030W, strain Alg12, active compounds read low
# [23] = locus YPL055C, strain LGE1, active compounds read low
# [24] = locus YPL241C, strain CIN2, active compounds read low
# [25] = locus YPR135W, strain CTF4, active compounds read low
# [26] = locus YJL187C, strain SWE1, active compounds read low
smiles,measurement,setting,value
O=C(COC(=O)c1ccccc1Nc1cccc(F)c1)c1ccccc1,normalized growth,[1],0.98
same,normalized growth,[2],0.994
same,normalized growth,[3],1.01
same,normalized growth,[4],0.997
same,normalized growth,[5],1.01
same,normalized growth,[6],0.989
same,normalized growth,[7],0.982
same,normalized growth,[8],0.93
same,normalized growth,[9],1
same,normalized growth,[10],0.986
same,normalized growth,[11],1.03
same,normalized growth,"locus YKL190W, strain CNB1, active compounds read low",0.989
same,normalized growth,[12],1.01
same,normalized growth,[13],0.989
same,normalized growth,[14],0.916
same,normalized growth,[15],1.02
same,normalized growth,[16],0.996
same,normalized growth,[17],0.997
same,normalized growth,"locus YMR263W, strain SAP30, active compounds read low",0.997
same,normalized growth,"locus YMR307W, strain GAS1, active compounds read low",0.882
same,normalized growth,[18],0.987
same,normalized growth,[19],0.99
same,normalized growth,[20],0.97
same,normalized growth,[21],0.981
same,normalized growth,[22],0.978
same,normalized growth,[23],1.01
same,normalized growth,[24],0.96
same,normalized growth,[25],1.01
O=C(O)c1ccccc1Nc1ccccc1,normalized growth,[1],1.01
same,normalized growth,"locus YAL021C, strain ccr4, active compounds read low",0.953
same,normalized growth,"locus YAL026C, strain drs2, active compounds read low",0.921
same,normalized growth,"locus YAL030W, strain snc1, active compounds read low",0.94
same,normalized growth,"locus YAL040C, strain CLN3, active compounds read low",1.01
same,normalized growth,"locus YBL061C, strain skt5, active compounds read low",0.946
same,normalized growth,"locus YBR009C, strain hhf1, active compounds read low",0.992
same,normalized growth,"locus YBR023C, strain chs3, active compounds read low",0.951
same,normalized growth,"locus YBR171W, strain sec66, active compounds read low",0.894
same,normalized growth,"locus YBR231C, strain swc5, active compounds read low",0.966
same,normalized growth,"locus YBR279W, strain paf1, active compounds read low",0.964
same,normalized growth,"locus YCL011C, strain gbp2, active compounds read low",0.922
same,normalized growth,"locus YCL016C, strain dcc1, active compounds read low",0.961
same,normalized growth,"locus YCL061C, strain MRC1, active compounds read low",0.892 (active)
same,normalized growth,"locus YCL069W, strain vba3, active compounds read low",0.907 (active)
same,normalized growth,"locus YCR088W, strain abp1, active compounds read low",0.907 (active)
same,normalized growth,"locus YDL005C, strain med2, active compounds read low",0.957
same,normalized growth,"locus YDL040C, strain nat1, active compounds read low",0.944
same,normalized growth,"locus YDR001C, strain nth1, active compounds read low",0.892 (active)
same,normalized growth,"locus YDR069C, strain doa4, active compounds read low",1.01
same,normalized growth,"locus YDR137W, strain rgp1, active compounds read low",0.86
same,normalized growth,[5],0.994
same,normalized growth,"locus YDR159W, strain sac3, active compounds read low",0.957
same,normalized growth,"locus YDR195W, strain ref2",1.05
same,normalized growth,"locus YDR297W, strain sur2, active compounds read low",0.929
same,normalized growth,"locus YDR334W, strain swr1, active compounds read low",0.926
same,normalized growth,"locus YDR335W, strain msn5, active compounds read low",0.941
same,normalized growth,"locus YDR363W, strain ESC2, active compounds read low",1.01
same,normalized growth,"locus YDR392W, strain spt3, active compounds read low",0.852
same,normalized growth,"locus YEL003W, strain gim4, active compounds read low",0.924
same,normalized growth,"locus YEL037C, strain rad23, active compounds read low",0.913 (active)
same,normalized growth,"locus YEL061C, strain CIN8 (second series), active compounds read low",0.899 (active)
same,normalized growth,"locus YER002W, strain NOP16, active compounds read low",0.941
same,normalized growth,"locus YER015W, strain faa2, active compounds read low",0.947
same,normalized growth,"locus YER016W, strain bim1, active compounds read low",0.972
same,normalized growth,"locus YER111C, strain swi4, active compounds read low",0.908 (active)
same,normalized growth,"locus YER155C, strain BEM2 (second series), active compounds read low",0.909
same,normalized growth,"locus YFR010W, strain ubp6, active compounds read low",0.989
same,normalized growth,"locus YGL167C, strain pmr1, active compounds read low",0.92
same,normalized growth,"locus YGL173C, strain kem1, active compounds read low",0.954
same,normalized growth,"locus YGL227W, strain vid30, active compounds read low",0.909 (active)
same,normalized growth,"locus YGL240W, strain doc1, active compounds read low",0.985
same,normalized growth,"locus YGL253W, strain hxk2, active compounds read low",0.926
same,normalized growth,[7],0.964
same,normalized growth,"locus YHR013C, strain ard1, active compounds read low",0.989
same,normalized growth,"locus YHR027C, strain rpn1, active compounds read low",0.938
same,normalized growth,[8],0.482 (active)
same,normalized growth,"locus YHR079C, strain IRE1, active compounds read low",0.395 (active)
same,normalized growth,"locus YHR142W, strain chs7, active compounds read low",0.908
same,normalized growth,"locus YJL092W, strain hpr5, active compounds read low",0.893 (active)
same,normalized growth,"locus YJL095W, strain BCK1 (second series), active compounds read low",0.938
same,normalized growth,"locus YJL095W, strain BCK1, active compounds read low",0.502 (active)
same,normalized growth,"locus YJL115W, strain asf1, active compounds read low",0.901 (active)
same,normalized growth,"locus YJL129C, strain trk1, active compounds read low",0.847 (active)
same,normalized growth,"locus YJL154C, strain vps35, active compounds read low",0.894 (active)
same,normalized growth,"locus YJL164C, strain tpk1, active compounds read low",0.957
same,normalized growth,"locus YJL166W, strain qcr8, active compounds read low",0.97
same,normalized growth,[26],0.971
same,normalized growth,"locus YJR066W, strain TOR1, active compounds read low",0.392 (active)
same,normalized growth,"locus YKL160W, strain elf1, active compounds read low",0.938
same,normalized growth,"locus YKR026C, strain gcn3, active compounds read low",0.903 (active)
same,normalized growth,"locus YKR091W, strain srl3, active compounds read low",0.927 (active)
same,normalized growth,"locus YLL001W, strain dnm1, active compounds read low",0.966
same,normalized growth,"locus YLL026W, active compounds read low",0.934
same,normalized growth,"locus YLL041C, strain sdh2, active compounds read low",0.925 (active)
same,normalized growth,"locus YLR027C, strain aat2, active compounds read low",0.956
same,normalized growth,"locus YLR113W, strain HOG1, active compounds read low",0.291 (active)
same,normalized growth,"locus YLR221C, strain rsa3, active compounds read low",0.962
same,normalized growth,"locus YLR258W, strain gsy2, active compounds read low",0.961
same,normalized growth,"locus YLR262C, strain YPT6 (second series), active compounds read low",0.832 (active)
same,normalized growth,"locus YLR320W, strain mms22, active compounds read low",0.99
same,normalized growth,"locus YLR342W, strain FKS1, active compounds read low",0.923
same,normalized growth,"locus YLR357W, strain rsc2, active compounds read low",1.03
same,normalized growth,"locus YLR370C, strain arc18, active compounds read low",0.945
same,normalized growth,"locus YLR384C, strain iki3, active compounds read low",0.934
same,normalized growth,"locus YML120C, strain ndi1, active compounds read low",0.963
same,normalized growth,"locus YMR058W, strain fet3, active compounds read low",0.935
same,normalized growth,"locus YMR125W, strain sto1, active compounds read low",0.988
same,normalized growth,"locus YMR129W, active compounds read low",0.889 (active)
same,normalized growth,"locus YMR205C, strain PFK2, active compounds read low",1
same,normalized growth,"locus YMR231W, strain pep5, active compounds read low",0.933
same,normalized growth,"locus YNL071W, strain lat1, active compounds read low",0.929
same,normalized growth,[18],0.973
same,normalized growth,"locus YNL175C, strain NOP13, active compounds read low",0.935
same,normalized growth,"locus YNL183C, strain NPR1, active compounds read low",0.367 (active)
same,normalized growth,"locus YNL197C, strain WHI3, active compounds read low",0.927
same,normalized growth,"locus YNL209W, strain ssb2, active compounds read low",0.949
same,normalized growth,"locus YNL224C, strain SQS1, active compounds read low",0.94
same,normalized growth,"locus YNL248C, strain rpa49, active compounds read low",0.99
same,normalized growth,"locus YNL322C, strain KRE1 (second series), active compounds read low",0.871 (active)
same,normalized growth,"locus YNR049C, strain mso1, active compounds read low",0.922
same,normalized growth,"locus YOR001W, strain rrp6, active compounds read low",0.951
same,normalized growth,"locus YOR070C, strain gyp1, active compounds read low",0.945
same,normalized growth,"locus YOR080W, strain dia2, active compounds read low",0.959
same,normalized growth,"locus YOR083W, strain WHI5 (second series), active compounds read low",0.982
same,normalized growth,"locus YOR083W, strain WHI5, active compounds read low",0.929
same,normalized growth,"locus YOR106W, strain vam3, active compounds read low",0.956
same,normalized growth,"locus YOR231W, strain MKK1, active compounds read low",0.413 (active)
same,normalized growth,"locus YOR265W, strain rbl2, active compounds read low",0.941
same,normalized growth,"locus YOR270C, strain vph1, active compounds read low",0.97
same,normalized growth,"locus YOR290C, strain snf2, active compounds read low",0.934
same,normalized growth,"locus YPL051W, strain arl3, active compounds read low",0.933
same,normalized growth,[23],1.01
same,normalized growth,"locus YPL078C, strain atp4, active compounds read low",0.914
same,normalized growth,"locus YPL106C, strain sse1, active compounds read low",1.01
same,normalized growth,"locus YPL240C, strain hsp82, active compounds read low",0.924 (active)
same,normalized growth,"locus YPL256C, strain CLN2, active compounds read low",0.36 (active)
O=C(/C=N\Nc1ccccc1)Nc1ccccc1C(=O)O,normalized growth,[1],0.975
same,normalized growth,[2],0.98
same,normalized growth,[3],0.99
same,normalized growth,[4],0.99
same,normalized growth,[5],0.883
same,normalized growth,[6],0.986
same,normalized growth,[7],0.92 (active)
same,normalized growth,"locus YGR229C, strain SMI1, active compounds read low",1.02
same,normalized growth,[8],0.716
same,normalized growth,[9],0.92
same,normalized growth,[26],0.983
same,normalized growth,[10],0.989
same,normalized growth,[11],0.953
same,normalized growth,[12],0.297 (active)
same,normalized growth,[13],0.97
same,normalized growth,[14],0.666 (active)
same,normalized growth,[15],0.242 (active)
same,normalized growth,[16],0.922
same,normalized growth,[17],0.976
same,normalized growth,[19],0.965
same,normalized growth,[20],0.93
same,normalized growth,[21],0.982
same,normalized growth,[22],0.958
same,normalized growth,[23],0.86
same,normalized growth,[24],0.792 (active)
same,normalized growth,[25],0.812
